Compound activity: PubChem BioAssay, The Scripps Research Institute Molecular Screening Center
Most compounds without a hit are left out; they make up all but 1.8% or so of the library.
Fam108B inh – mouse Fam108B serine hydrolase inhibitors, primary screen, counter-screen for RBBP9 inhibitor project, biochemical, fluorescence polarization | inhibition, % at 9.51 µM | recombinant Fam108B, FP-Rh probe fluorescence polarization | actives 0.33% (n = 300,000);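 active means inhibition above the screen mean inhibition plus 3 SD, computed separately per campaign, cut at about 18% in these data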;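 further: inhibitors lower polarization as less probe binds the enzyme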
GSTO1 inh – inhibitors of recombinant GSTO1, primary screen, counter-screen for RBBP9 inhibitor project, biochemical, fluorescence polarization; activity-based probe fluorescence polarization; inhibition, % at 5.96 µM; actives 1.1% (n = 300,000); AID 1974, 2009;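 active means inhibition above the campaign mean inhibition plus 3 SD, cut at about 35% in these data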
Target sequence (P78417 whole entry, looked up): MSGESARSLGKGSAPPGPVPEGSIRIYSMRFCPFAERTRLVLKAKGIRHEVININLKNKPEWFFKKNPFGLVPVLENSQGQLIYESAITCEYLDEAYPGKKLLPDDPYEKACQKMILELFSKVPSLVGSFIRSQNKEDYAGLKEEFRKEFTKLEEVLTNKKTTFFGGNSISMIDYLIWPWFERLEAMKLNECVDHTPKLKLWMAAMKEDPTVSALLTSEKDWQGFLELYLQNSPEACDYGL
LYPLA1 counter – LYPLA1 inhibitors, primary screen, counter-screen for PME1 inhibitor project, biochemical, fluorescence polarization, FP-Rh probe ABPP | Acyl-protein thioesterase 1 (Homo sapiens), O75608 | recombinant LYPLA1 | inhibition, % at 5.9 µM | actives 0.16% (n = 320,000) | AID 2174, 2009;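 active means inhibition above the mean of all tested compounds plus 3 SD, set per campaign, cut at about 14% in these data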;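 further: inhibitors block serine hydrolase probe labeling of LYPLA1 so polarization falls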
PAD4 FP inh – human PAD4 inhibitors, primary screen, biochemical, fluorescence polarization, 1536-well format; Protein-arginine deiminase type-4 (Homo sapiens), Q9UM07; recombinant PAD4, RCA probe fluorescence polarization; inhibition, % at 6.36 µM; actives 0.41% (n = 330,000); AID 485272, 2010;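 active means percent inhibition above a cutoff equal to the mean of all tested compounds plus 3 SD, cut at about 15% in these data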
LYPLA2 counter – LYPLA2 inhibitors, primary screen, counter-screen for PME1 inhibitor project, biochemical, fluorescence polarization, FP-Rh probe ABPP. AID 2177, 2009. actives 0.38% (n = 320,000). Acyl-protein thioesterase 2 (Homo sapiens), O95372. recombinant LYPLA2. inhibition, % at 5.9 µM;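 active means inhibition above the screen-wide mean plus 3 SD, limit set per campaign, cut at about 26% in these data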
PME-1 primary – PME-1 inhibitors via competitive probe labeling, primary screen, biochemical, fluorescence polarization, FP-Rh probe, HTS; Protein phosphatase methylesterase 1 (Homo sapiens), Q9Y570; recombinant PME-1; inhibition, % at 5.9 µM; actives 0.53% (n = 320,000);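 active means inhibition above the campaign mean of all compounds plus 3 SD, cut at about 26% in these data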;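 further: competitive labeling of PME-1 active site by serine hydrolase directed probe; inhibitors block probe labeling so polarization falls and inhibition rises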
Target sequence (Q9Y570 whole entry, looked up): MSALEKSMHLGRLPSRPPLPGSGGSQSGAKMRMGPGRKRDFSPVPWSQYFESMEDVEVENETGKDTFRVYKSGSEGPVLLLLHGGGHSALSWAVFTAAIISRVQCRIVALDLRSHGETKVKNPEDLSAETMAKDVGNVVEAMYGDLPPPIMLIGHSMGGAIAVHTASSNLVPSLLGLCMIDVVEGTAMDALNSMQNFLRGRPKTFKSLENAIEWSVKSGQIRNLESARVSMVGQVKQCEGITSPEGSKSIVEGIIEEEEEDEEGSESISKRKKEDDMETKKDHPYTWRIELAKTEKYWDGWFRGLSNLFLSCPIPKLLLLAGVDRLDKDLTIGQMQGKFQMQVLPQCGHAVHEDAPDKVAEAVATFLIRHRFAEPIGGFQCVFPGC
Large screens that a line does not name were inactive.

CC1(C)Cc2c(sc3nc(SCC(=O)O)[nH]c(=O)c23)CO1	GSTO1 inh 36.5
CCOC(=O)N1CCC2(CC1)C(C#N)=C(N)Oc1n[nH]c(CSc3ccc(C)cc3)c12	GSTO1 inh 36
Oc1ccc(/C=N/N(c2ccccc2)c2ccccc2)cc1O	none
COc1ccc(N=Nc2nc3ccc(Br)cc3n2C)cc1	PME-1 primary 41.4
Cc1ccc(N=Cc2cc3c(cc2[N+](=O)[O-])OCO3)cc1[N+](=O)[O-]	GSTO1 inh 36.4
COCCN(C(=O)CCl)C(C(=O)NC1CCCCC1)c1ccccc1C (stereo unspecified)	GSTO1 inh 99.4
COc1cccc(N2C(=O)Nc3ccc(Br)cc3C2(O)C(=O)NCCCOC(C)C)c1 (stereo unspecified)	none
Cc1cc(C)nc(SCNC(=O)c2ccc(F)cc2)n1	GSTO1 inh 36.5
CCOC(=O)c1ccc(NC(=O)Nc2ccc(OC)c(OC)c2)cc1	none
O=c1[nH]c(=O)n(C2CCCCCC2)c(O)c1C=NCc1ccc(F)cc1	none
CC1CN(Cc2csc(-c3ccc(Cl)cc3)n2)CC(C)O1 (stereo unspecified)	none
Oc1ccc(/C=N/NC(=S)Nc2cccnc2)c(O)c1	none
O=S(=O)(O)c1cc(O)ccc1O	none
Cc1cc(C(=O)CCl)c(C)n1-c1cccc(S(=O)(=O)N2CCOCC2)c1	GSTO1 inh 94.0
Cc1ccc(Cl)cc1N1CCN(C(=O)CNC(=O)c2ccc(Br)o2)CC1	none (no result: Fam108B inh, GSTO1 inh)
COc1ccc(OC)c(C2C(C#N)=C(N)Oc3c2c(C)nn3-c2cccc(Cl)c2)c1 (stereo unspecified)	PAD4 FP inh 35
Oc1c(Br)cc(Br)cc1CNc1cnc2ccccc2c1	PME-1 primary 46
CCC(C)c1ccc(S(=O)(=O)N2CCN(C(=O)COc3ccc4c(C)cc(=O)oc4c3)CC2)cc1 (stereo unspecified)	PME-1 primary 37.8
C(=N\C(/N=C/c1ccco1)c1ccco1)/c1ccco1	none
CC(=O)c1cccc(S(=O)(=O)Nc2cc(C(F)(F)F)ccc2N2CCOCC2)c1	none (no result: Fam108B inh, GSTO1 inh)
O=C(CCc1ccc(S(=O)(=O)N2CCOCC2)cc1)OCC(=O)c1ccccc1	none (no result: Fam108B inh, GSTO1 inh, LYPLA1 counter, LYPLA2 counter, PME-1 primary)
COc1cc2c(C#N)c(N3CCN(c4ccccc4OC)CC3)nc(N)c2c(N)n1	PME-1 primary 73
CC(=O)Nc1ccc(S(=O)(=O)NC2=C(N3CCN(c4ccc(F)cc4)CC3)C(=O)c3ccccc3C2=O)cc1	GSTO1 inh 57
CNc1ccc(Br)cc(C(=O)/C=C/c2cccc(OC)c2)c1=O	GSTO1 inh 35.5
CCOc1ccc(N=Nc2c(=O)[nH]n3c(=O)c4c([nH]c23)CCCC4)cc1	PME-1 primary 44.4
CC(=O)c1ccc(NC(=O)CCNC(=O)c2ccc(Cl)cc2)cc1	none
COc1ccc(CN=Cc2c(O)[nH]c3ccccc23)cc1	none
COC(=O)CNC(=O)C1Nc2ccccc2C2C=CCC12 (stereo unspecified)	GSTO1 inh 42.7
CCC(C)Nc1nc(N)c([N+](=O)[O-])c(Nc2ccccc2OC)n1 (stereo unspecified)	none
O=C(/C(=N/N=C/c1ccc(O)c(O)c1)c1ccccc1)c1ccccc1	Fam108B inh 22.0, PME-1 primary 30.1
CCOC(=O)CSc1nc2sc3c(c2c(=O)[nH]1)CC(C)(CC)OC3 (stereo unspecified)	none
CCCCN(C(=O)CSc1nnc(Nc2ccccc2)s1)c1c(N)n(CCC)c(=O)[nH]c1=O	PAD4 FP inh 20
CCOC(=O)C1=C(C)N(c2ccccc2)C(=O)/C1=C\c1ccco1	none
CCCc1cc(NC(=O)CCl)n(-c2ccccc2)n1	GSTO1 inh 101
O=C1c2cccc3cccc(c23)C(=O)N1CCN1CCN(CC(O)COc2ccccc2)CC1 (stereo unspecified)	LYPLA2 counter 31
CCN(CC)c1ccc(N=Cc2ccccc2[N+](=O)[O-])cc1	GSTO1 inh 68.8
CCCN(C(=O)CSCc1c(C)noc1C)c1c(N)n(Cc2ccccc2)c(=O)[nH]c1=O	none
COc1ccc(-c2[nH]c(-c3ccc(SC)cc3)nc2SCC(=O)Nc2nccs2)cc1	Fam108B inh 35.5, PME-1 primary 70.2
Cc1ccc(Cn2ccsc2=NC(=O)COC(=O)c2ccc(NC(=O)CC#N)cc2)cc1	none
CN(C)C=Nc1ccccc1C1C=NNC1=O (stereo unspecified)	PME-1 primary 28.2
CCc1ccc2c(c1)C1(NN=C(c3ccc(C)cc3)S1)C(=O)N2 (stereo unspecified)	none
O=C(NC1CCCC1)C(c1ccc(F)cc1)N(Cc1ccccc1Cl)C(=O)CCl (stereo unspecified)	GSTO1 inh 72.1
Cc1ccnc(NS(=O)(=O)c2ccc(NC(=O)c3ccc([N+](=O)[O-])s3)cc2)n1	GSTO1 inh 36.7
CC(=O)OCC1(C)CN(c2ccccc2)N(C(=O)c2ccc(F)cc2)C1=O (stereo unspecified)	GSTO1 inh 36.1
Cc1ccc(N/N=C(\C#N)C(N)=S)c(C)c1	PME-1 primary 93.0
CC#CCN1c2ccccc2[C@]23C[C@@H](C(=O)OC)N(C(=O)c4cc(C)oc4C)C2=NC(C(=O)OC)=C(C(=O)OC)[C@H]13	PME-1 primary 27.6
CCC1(c2ccccc2)ON(c2c(Br)cccc2Br)C1=O (stereo unspecified)	none (no result: Fam108B inh, GSTO1 inh)
COCCN(C(=O)CCC(=O)Nc1cc(C)on1)C(C(=O)NC1CCCC1)c1ccccc1C (stereo unspecified)	none
COc1ccc(NC(=O)CN(C)C(=O)/C=C/c2cn(-c3ccccc3)nc2-c2cccs2)cc1	none
Cc1ccccc1C(=O)N(Cc1cccs1)C1CCS(=O)(=O)C1 (stereo unspecified)	none
CC(=O)Nc1ccc(NC(=O)CC2Nc3cccc4cccc(c34)NC2=O)cc1 (stereo unspecified)	none
BrC(=C\c1ccccc1)/C=N/Nc1nc2ccccc2[nH]1	GSTO1 inh 37
COc1cc(OC)c(NC(=S)Nc2cc(Cl)cc(Cl)c2)cc1Cl	Fam108B inh 21.3
CN(C1=C(NC(=O)c2ccccc2)C(=O)c2ccccc2C1=O)C1CCS(=O)(=O)C1 (stereo unspecified)	GSTO1 inh 75.5
O=C(NNc1nc2c(F)cccc2s1)c1ccc(F)cc1	none
COc1ccccc1N1CCN(C(=O)CNS(=O)(=O)c2ccc(Br)s2)CC1	none
CC1=NN(c2ccccc2)C(=O)C1=C(C)C	GSTO1 inh 35
O=C1NN(c2cccc(Br)c2)C(=O)/C1=C/c1cccs1	none
Cc1cc(C(=O)OCC(=O)Nc2cc(S(=O)(=O)N(C)C)ccc2C)c2ccccc2n1	PME-1 primary 28.3
C=CCOc1c(OC)cc(/C=N/Nc2cccc(C(=O)O)c2)c(Br)c1Br	Fam108B inh 25.4, PME-1 primary 46.2
COC(=O)[C@H]1C[C@H]2[C@@H]3CC[C@H]4C[C@@H](OC)CC[C@]4(C)[C@H]3CC[C@]2(C)[C@@]2(CCCO2)O1	none (no result: Fam108B inh, GSTO1 inh, LYPLA1 counter, LYPLA2 counter, PME-1 primary)
COc1ccc(/C=C2\SC(=S)N(CCCC(=O)Nc3cccc(C(=O)O)c3)C2=O)cc1OC	none
Cc1ccc(-c2nn(-c3ccc(F)cc3)cc2C(=O)N2CCN(C3CCS(=O)(=O)C3)CC2)cc1 (stereo unspecified)	none (no result: Fam108B inh, GSTO1 inh)
CCOc1ccc(S(=O)(=O)N2CCN(C(=O)c3cc4ccccc4o3)CC2)cc1	none (no result: Fam108B inh, GSTO1 inh, LYPLA1 counter, LYPLA2 counter, PME-1 primary)
